Results: PubChem BioAssay

The compounds below were run on Wnt5a (protein binding on small-molecule microarray) (assay: small molecules binding Wnt5a protein – biophysical, small-molecule microarray, 635/667 nm fluorescence, primary screen (AID 1142;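 also: fluorescence read at 667 nm with signal to noise per printed feature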)). Conditions: 635 nm fluorescence, higher = more signal.
In the case of CN(C)C(=O)[C@]1(Cc2ccccc2N=[N+]=[N-])N=C(c2ccc(OCCCO)cc2)O[C@@H]1c1ccccc1, the composite z-score is reported as 0.8. CCCCCC1=C2CNC(CCC)(C(=O)OC)C=C2C(C)C1=O (stereo unspecified) gave a composite z-score of 0.0324. Work on COCCOC(=O)N1C(=O)[C@@]2(c3cc(C#CCCO)ccc31)[C@H](C(=O)N1CCc3cc(OC)c(OC)cc3C1)[C@H]1C(=O)O[C@H](c3ccccc3)[C@H](c3ccccc3)N1[C@@H]2c1ccc(O)cc1 yielded a composite z-score of 0.304. O=C(NCc1ccccc1)[C@@]1(Cc2ccccc2)N=C(c2ccc(OCCCO)cc2)O[C@H]1c1ccccc1 gave a composite z-score of 0.209. CC(C)c1ccc(NN2C(C(O)c3cc(C(F)(F)F)cc(C(F)(F)F)c3)C=CC3C(=O)N(c4ccccc4)C(=O)C32)cc1 (stereo unspecified) showed a composite z-score of -0.0702. Compound CN1C(=O)[C@]2(Cc3ccccc3)N=C(c3ccc(OCCCO)cc3)O[C@@H]2c2ccccc21 has a composite z-score of 0.928. Compound CC(C)(C)OC(=O)CC[C@]1(C(=O)NCC(O)CO)COC(c2ccc(OCCCO)cc2)=N1 (stereo partly specified) has a composite z-score of -0.05. Work on CCOC(=O)C[C@H]1[C@H](OC(=O)c2cc3ccccc3oc2=O)[C@@H](NC(=O)Cc2ccc(OC)cc2)c2cc(OCCCO)ccc2N1C(=O)c1ccccc1 yielded a composite z-score of 0.0687. In the case of COc1ccc(CCNC(=O)[C@@]2(Sc3ccc(C)cc3)CC(=O)N(C3CCCCC3)[C@@H]2c2ccc(CO)cc2I)cc1, the composite z-score is reported as 0.843. In the case of COc1ccc(C(=O)O[C@H]2CC[C@]3(C)C4=C(CCC3C2(C)C)[C@]2(C)CC[C@H]([C@H](C)CCCC(C)C)[C@@]2(C)CC4)cc1 (stereo partly specified), the composite z-score is reported as 0.314. Work on CCOC(=O)C[C@H]1[C@H](OC(=O)Cc2ccc3c(c2)OCO3)[C@@H](NC(=O)c2ccc3ccccc3c2)c2cc(OCCCO)ccc2N1C(=O)c1ccccc1 yielded a composite z-score of 0.0819.
